BAZ2B inh: inhibitors of human BAZ2B bromodomain; AlphaScreen BAZ2B-H3K14Ac peptide displacement; Potency, µM (series often up to 114 µM), without a hit: at the highest dose activity change, negative = inhibition, usual class: inhibitors; hit rate 4.4% among 360,000; further: potency means the concentration at half of the fitted maximal effect; on the % scale 0 is the no-effect control and ±100 the full control effect; nearly all actives have a fitted effect of over 60% in size
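BAZ2B (50 nM) with biotin-H3(5-23)K14Ac peptide (50 nM) in PBS pH 7.4, 0.01% Tween-20, preformed 30 min, then compound 30 min at room temperature; top concentration 110uM. AlphaScreen streptavidin donor/nickel chelate acceptor beads (10 ug/mL final), 20 min dark, signal read.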
PLK1 PBD inh: blocks phosphopeptide binding to human PLK1 polo-box domain; Plk1 PBD binding of FITC phosphopeptide, fluorescence polarization; hit rate 2.8% among 360,000; AID 720504; Potency, µM, inactives show max response, negative = inhibition, hits mostly inhibitors; P53350; further: potency means the concentration at half of the fitted maximal effect; series mostly up to about 57 µM; on the % scale 0 is the no-effect control and ±100 the full control effect; nearly all actives have a fitted effect of over 65% in size
L3MBTL1 inh: blocks human L3MBTL1; hit rate 0.66% among 230,000; Potency, µM (highest dose often 57.1 µM), without a hit: at the top dose activity, negative = inhibition, actives largely listed as inhibitors; Q9Y468; AID 485360; AlphaScreen L3MBTL1–H3K9me1 peptide binding; further: potency means the concentration at half of the fitted maximal effect; on the % scale 0 is the no-effect control and ±100 the full control effect; nearly all actives have a fitted effect of over 60% in size
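Read-out is AlphaScreen signal from streptavidin donor and nickel chelate acceptor beads (10 ug/mL final each) bridging L3MBTL1 (50 nM) and biotinylated K9-monomethylated H3(1-15) peptide (75 nM), after 30 min compound exposure at room temperature.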
HP1b chromo inh: inhibitors of HP1-beta chromodomain binding to methylated histone tails | AlphaScreen HP1-beta / biotin-H3K9me3 peptide binding | Potency, µM (highest dose often 114 µM), for the others: at the highest dose activity change, negative = inhibition, hits mostly inhibitors | hit rate 0.56% among 390,000 | AID 540317; further: potency means the concentration at half of the fitted maximal effect; nearly all actives have a fitted effect of over 70% in size
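HP1-beta protein (50 nM final) preincubated 30 min at room temperature with biotinylated H3(1-18)K9me3 peptide (50 nM) in PBS pH 7.4, 0.01% Tween-20, then compound added for 30 min. AlphaScreen streptavidin donor/nickel chelate acceptor beads (10 ug/mL final), 30 min dark, luminescence read.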
JMJD2A Tudor: inhibitors of human JMJD2A Tudor domain; O75164; AlphaScreen JMJD2A-Tudor / H3K4me3 peptide binding; Potency, µM (top dose mostly 114 µM), without a hit: at the top dose activity change, negative = inhibition, usual class: inhibitors; hit rate 4.4% among 390,000; further: potency means the concentration at half of the fitted maximal effect; on the % scale 0 is the no-effect control and ±100 the full control effect; nearly all actives have a fitted effect of over 50% in size
VDR inhibitor: blocks the human vitamin D receptor. P11473. VDR-SRC2-3 peptide fluorescence polarization, 2 h. Potency, µM, without a hit: max response, negative = inhibition, usual class: inhibitors. hit rate 0.93% among 400,000. AID 504847; further: potency means the concentration at half of the fitted maximal effect; on the % scale 0 is the no-effect control and ±100 the full control effect
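FP read-out; VDR + SRC2-3 coactivator peptide; 23 nl compound by pintool; 2 h RT incubation; reagents held at 4 deg C, protected from light.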
12-hLO 8HQ R1: confirmation of human 12-lipoxygenase inhibitors, 8HQ series round 1; shares compounds with BAZ2B inh; purified 12-hLO, cuvette UV 234 nm product formation; Potency, µM, most hits filed as inhibitors; hit rate 60% among 35;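 active means compounds that slowed 12-hLO product formation enough to yield a measured IC50 potency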
JMJD2E inh: JMJD2E demethylase inhibition by 8HQ compounds. shares compounds with BAZ2B inh. JMJD2E demethylase, FDH-coupled NADH fluorescence (FDH is formaldehyde dehydrogenase). Potency, µM (highest dose often 57 µM), for the others: top-dose activity, negative = inhibition, most hits filed as inhibitors. hit rate 89% among 130. AID 493212
ME-1 prolif: reduces ME-1 leukemia cell proliferation. ME-1 cell proliferation, ATP luminescence, 48 h. AID 504370. shares compounds with BAZ2B inh. hit rate 20% among 140. Potency, µM (highest dose often 56.1 µM), for inactives: at the top dose activity change, negative = inhibition, actives largely listed as inhibitors
Active calls of the source: *; [ ] = dose if it differs, or a comment. An excerpt weighted towards active compounds, which were near 6.9% of everything screened. Unless noted, the call rests on the fitted dose curve; in most records, active means well fitted curve in the direction sought with a large enough effect; inconclusive means small, poorly fitted or top-dose-only effect, or another doubt; inactive means no such curve, though single readings can be large; an effect the other way counts as inactive or inconclusive.

O=C(NC(=S)NNC(=O)c1ccccc1O)c1ccco1 was read as BAZ2B inh inconclusive, PLK1 PBD inh -7.4%, L3MBTL1 inh -16.6%, HP1b chromo inh 1.5%, JMJD2A Tudor 35.5µM*, VDR inhibitor -12.6% and ME-1 prolif inconclusive.
Screening O=C(CCN1C(=O)/C(=C/c2ccccc2Cl)SC1=S)Nc1cccnc1 returned BAZ2B inh inconclusive, PLK1 PBD inh 2.6%, HP1b chromo inh 48.6%, JMJD2A Tudor 13.2% and VDR inhibitor -6.3%.
For Nc1nc(-c2ccccc2)c(N=Nc2cccnc2)s1 the results were BAZ2B inh 7.94µM*, PLK1 PBD inh -24.4%, L3MBTL1 inh -33.6%, HP1b chromo inh inconclusive, JMJD2A Tudor -33.0%, VDR inhibitor 4.8% and ME-1 prolif -5.2%[25.6 µM].
COc1cc(NC(=O)CCCOc2cc(=O)n(C)c3ccccc23)cc(OC)c1OC was read as BAZ2B inh -2.9%, HP1b chromo inh 31.9%, JMJD2A Tudor -17.5% and VDR inhibitor 1.0%.
For Cc1cc(/C=N\NC(=O)CC(=O)NC2CCCCC2)c(C)n1-c1cccc(Cl)c1Cl the results were BAZ2B inh inconclusive, PLK1 PBD inh -14.9%, L3MBTL1 inh -4.6%, HP1b chromo inh -22.7%, JMJD2A Tudor inconclusive and VDR inhibitor -17.0%.
`COc1ccc(Oc2nc(-c3ccccn3)ncc2OC)cc1` gave BAZ2B inh 28.2µM*, PLK1 PBD inh -18.6%, L3MBTL1 inh inconclusive, HP1b chromo inh 31.8%, JMJD2A Tudor 89.1µM*, VDR inhibitor 9.0% and ME-1 prolif inconclusive.
Screening CN(C)c1nc(-c2ccccn2)nnc1-c1ccccc1 returned BAZ2B inh 0.794µM*, PLK1 PBD inh 0.8%, HP1b chromo inh 48.0%, JMJD2A Tudor 3.98µM*, VDR inhibitor -3.5% and ME-1 prolif 15.8µM*.
For Cc1ccc(SCCN2CCN(C)CC2)cc1 the results were BAZ2B inh -25.1%, PLK1 PBD inh -15.4%, L3MBTL1 inh -2.0%, HP1b chromo inh 15.3%, JMJD2A Tudor -13.0% and VDR inhibitor 1.8%.
`Cc1ccc(NC(=O)CSc2nc(-c3ccco3)cc(C(F)(F)F)n2)cc1` gave BAZ2B inh 4.7%, HP1b chromo inh 37.3%, JMJD2A Tudor 4.5% and VDR inhibitor -9.2%.
`O=C1CSC(=S)N1/N=C/c1ccc(O)c(O)c1O` gave BAZ2B inh 2.82µM*, PLK1 PBD inh 0.947µM*, L3MBTL1 inh 1.12µM*, HP1b chromo inh 1.78µM*, JMJD2A Tudor 3.16µM*, VDR inhibitor inconclusive and ME-1 prolif inconclusive.
For CCOC(=O)CSc1nc(C)c(CC)c(C)c1C(N)=O the results were BAZ2B inh -10.3%, PLK1 PBD inh -5.9%, L3MBTL1 inh -0.8%, HP1b chromo inh 49.9%, JMJD2A Tudor -6.8%[11.4 µM] and VDR inhibitor 7.1%.
CCc1cccc(NC(=O)CCCCCC2NC(=O)NC2C)c1 (stereo not drawn) was read as BAZ2B inh 0.794µM*, PLK1 PBD inh 1.3%, HP1b chromo inh 0.794µM*, JMJD2A Tudor 0.316µM*, VDR inhibitor -9.5% and ME-1 prolif -16.4%.
For Cc1cc(O)c(C=O)c2c1C(=O)Oc1c(COC(=O)/C=C/C(=O)O)c(O)c(C(=O)O)c(C)c1O2 the results were VDR inhibitor 6.31µM* and ME-1 prolif 9.7%.
Screening COc1ccc(Br)cc1S(=O)(=O)N1CCOCC1 returned BAZ2B inh -3.5%, PLK1 PBD inh 0.7%, L3MBTL1 inh 12.8%, HP1b chromo inh 33.5%, JMJD2A Tudor -0.3% and VDR inhibitor 6.0%.
For CCC(=O)NC(C)c1cc(Cl)c2cccnc2c1O (stereo not drawn) the results were BAZ2B inh 31.6µM*, L3MBTL1 inh inconclusive, HP1b chromo inh 44.4%, JMJD2A Tudor 79.4µM*, VDR inhibitor 4.6%, 12-hLO 8HQ R1 50µM* and JMJD2E inh 28.9µM*.
`COc1cccc2c1NC(C(=O)O)C1CC=CC21` (stereo not drawn) gave BAZ2B inh 3.55µM*, PLK1 PBD inh 26.7µM*, L3MBTL1 inh 1.26µM*, HP1b chromo inh 20µM*, JMJD2A Tudor 8.91µM*, VDR inhibitor -17.8% and ME-1 prolif inconclusive.
`O=c1[nH]c(CN2CCN(c3ccccc3O)CC2)nc2scc(-c3ccccc3Cl)c12` gave BAZ2B inh -31.3%, PLK1 PBD inh 6.9%, L3MBTL1 inh inconclusive, HP1b chromo inh 22.9%, JMJD2A Tudor inconclusive and VDR inhibitor -10.1%.
Screening C=CCc1cccc(/C=N/NC(=O)CNc2ccccc2)c1O returned BAZ2B inh -3.6%, PLK1 PBD inh 1.1%, HP1b chromo inh 38.1%, JMJD2A Tudor -7.9% and VDR inhibitor 4.3%.
For CCC(=O)N(Cc1cc(=O)[nH]c2ccccc12)c1ccccc1C the results were BAZ2B inh -10.5%, PLK1 PBD inh -2.3%, L3MBTL1 inh -3.6%, HP1b chromo inh inconclusive, JMJD2A Tudor -24.1% and VDR inhibitor 7.7%.
CC(=O)NC(C)c1cc(Cl)c2cccnc2c1O (stereo not drawn) was read as BAZ2B inh 35.5µM*, L3MBTL1 inh inconclusive, HP1b chromo inh 27.4%, JMJD2A Tudor 79.4µM*, VDR inhibitor 8.6%, 12-hLO 8HQ R1 inactive and JMJD2E inh 28.9µM*.
Screening CN1CCN(Cc2c(O)ccc3cc(-c4ccc(Cl)cc4)c(=O)oc23)CC1 returned BAZ2B inh 28.0%, HP1b chromo inh 53.6%[57 µM], JMJD2A Tudor 30.5% and VDR inhibitor 14.1%.
`O=C(O)c1cc(O)c2c(c1)[C@H]([C@H]1c3cc(C(=O)O)cc(O)c3C(=O)c3c(O[C@@H]4OC(CO)C(O)C(O)C4O)cccc31)c1cccc(O[C@@H]3OC(CO)C(O)C(O)C3O)c1C2=O` (stereo partly drawn) gave VDR inhibitor 39.8µM* and ME-1 prolif -18.6%.
Screening COc1cc(O)c2c(c1)oc(=O)c1c3cc(O)c(O)cc3oc21 returned VDR inhibitor inconclusive and ME-1 prolif 31.6µM*.
Screening CC(=O)NCc1cc(Cl)c2cccnc2c1O returned BAZ2B inh 10µM*, L3MBTL1 inh 22.4µM*, 12-hLO 8HQ R1 inactive and JMJD2E inh 20.4µM*.
For Cc1nnc(-c2ccccc2)nc1N(C)C the results were BAZ2B inh 0.3%, PLK1 PBD inh -2.8%, L3MBTL1 inh 8.1%, HP1b chromo inh 50.2%, JMJD2A Tudor 10.4% and VDR inhibitor -10.2%.

Bioassay records deposited in PubChem by National Center for Advancing Translational Sciences (NCATS).
